This is a sample that favours compounds with a hit; in the whole collection about 2.6% have one here.
HEK293 tox: cytotoxic in the GLP-1 receptor inverse agonist counter-screen | HEK293 cAMP-luciferase reporter cells, luminescence, 24 h | Potency, µM (top dose mostly 38.3 µM), without a hit: top-dose activity change, negative = inhibition, usual class: inhibitors | 410,000 compounds, 0.13% hits;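 further: loss of luciferase light is scored as toxicity; on the % scale 0 is the no-effect control and ±100 the full control effect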
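Compound-treated cells are incubated 24 hr at 37 deg C under 5% CO2 after a 12 hour attachment period, then luciferase detection reagent is added and luminescence is measured following 12 min at room temperature; lowered signal indicates toxicity.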
GLP-1R inv ag: inverse agonists of human GLP-1 receptor. P43220. HEK293 GLP-1R CRE-luciferase, luminescence, 24 h; GLP-1R form is constitutively active. Potency, µM (titrated, usually from 38.3 µM), without a hit: at the top dose activity change, negative = inhibition, usual class: inhibitors. 410,000 compounds, 1.6% hits; further: on the % scale 0 is the no-effect control and ±100 the full control effect; nearly all actives have a fitted effect of over 55% in size
Target sequence (P43220 whole entry, looked up): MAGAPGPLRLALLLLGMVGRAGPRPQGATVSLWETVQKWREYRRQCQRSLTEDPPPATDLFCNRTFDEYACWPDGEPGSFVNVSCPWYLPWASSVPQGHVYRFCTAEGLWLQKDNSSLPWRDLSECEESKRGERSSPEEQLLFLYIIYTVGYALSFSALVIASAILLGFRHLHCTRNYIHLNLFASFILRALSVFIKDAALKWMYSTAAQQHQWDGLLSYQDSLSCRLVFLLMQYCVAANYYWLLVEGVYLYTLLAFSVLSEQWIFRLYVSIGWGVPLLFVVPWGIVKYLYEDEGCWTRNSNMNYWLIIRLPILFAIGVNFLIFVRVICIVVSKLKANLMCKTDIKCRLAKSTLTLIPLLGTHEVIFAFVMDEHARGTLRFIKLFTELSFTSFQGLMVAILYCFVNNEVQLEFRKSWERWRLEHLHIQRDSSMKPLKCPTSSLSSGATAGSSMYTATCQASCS
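GLP-1R inverse agonism mode: basal reporter luminescence in engineered HEK293 cells measured after one day of compound exposure at 37 deg C, with a 12 min room-temperature detection step.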
GLP-1R agonist: GLP-1 receptor (human) agonism. 380,000 compounds, 0.007% hits. AID 624172. P43220. Potency, µM (titrated, usually from 45.6 µM), without a hit: top-dose activation, most hits filed as activators. HEK293 GLP-1R CRE-luciferase, luminescence, 4-6 h; cells express a hypersensitive GLP-1R form; further: % of control where 0% means no effect
BRCA1 expr up: activators of BRCA1 expression; MCF7-BRCA1-FFLuc reporter, luminescence, 48 h; response scale: scaled: vehicle 0%, 10 µM genistein 100%; Potency, µM (titrated, usually from 46.1 µM), without a hit: at the highest dose activation, most hits filed as activators; 380,000 compounds, 1.1% hits; AID 624202; further: nearly all actives have a fitted effect of over 80% in size
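Quantitative HTS in MCF7 cells stably reporting BRCA1 expression via firefly luciferase. Compound treatment lasts 48 h at 37 °C in phenol-red free MEM. Activation is expressed relative to genistein at 10 microM and DMSO.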
* hit, by the source's call; ? = inconclusive; / = no result shown; [ ] = another dose, or the depositor's remark. The call rests on the fitted dose curve; in most records, active means well fitted curve in the direction sought with a large enough effect; inconclusive means small, poorly fitted or top-dose-only effect, or another doubt; inactive means no such curve, though single readings can be large; an effect the other way counts as inactive or inconclusive. Potency means the concentration at half of the fitted maximal effect.

SMILES	HEK293 tox	GLP-1R inv ag	GLP-1R agonist	BRCA1 expr up
Cc1cccc(N2CCN(S(=O)(=O)c3cc(-c4cc(C)no4)ccc3C)CC2C)c1 (stereo not drawn)	-12%	4µM*	-3%	0%
O=P(O)(O)OC[C@@H](O)CO	/	/	19%	/
COc1ccc(-c2csc(NC(=O)CSc3nc(C)cs3)n2)cc1	4%	17%	2%	13µM*
Cc1ccc(Nc2nc(N)c3ccccc3n2)cc1C	3%	7.1µM*	-1%	?
Cc1ccc(NC(=O)CCC(=O)c2cccs2)c(O)c1	5%	8%	5%	11µM*
COc1ccc(-c2csc(NC(=O)CSc3nc(SC)ns3)n2)cc1	3%	?	8%	-17%
N#Cc1cc2ccccc2nc1SCC(=O)NC1CC1	6%	4%	4%	56%
CCOC(=O)c1cc(-c2ccccc2)n(-c2cccc(C(=O)Nc3cccc(C)c3)c2)c1C	-11%	?	/	/
CCN(CC)c1ccc(-c2nnc(SCC(=O)NCc3ccco3)n2C)cc1	/	/	/	9%
O=[N+]([O-])c1cccc(NNS(=O)(=O)c2ccccc2F)c1	-6%	6.3µM*	-1%	-24%
CCCCNC(=O)c1ccc(NC(C)=O)c(Cl)c1	18%	3%	1%	-31%
CC1(C)C2CCC1(C)C(OC(=O)c1ccccc1C(=O)O)C2 (stereo not drawn)	0%	?	-2%	-2%
O=C(Nc1cccc(F)c1)Nc1ccc2c(c1)OCO2	-18%	?	2%	?
Cc1cc(C)n(-c2ccc(C(=O)Nc3ccc(S(=O)(=O)NCc4ccco4)cc3)cc2)n1	-25%	11µM*	-16%	-54%
C/C(=N\NC(=O)c1ccco1)c1ccc(-c2ccccc2)cc1	3%	2%	10%	8.9µM*
COc1ccc(NC(=O)Nc2nc(C)cc(C)n2)c(OC)c1	-1%	-18%	1%	-39%
Cc1cccc(NC(=O)CN(C)C(=O)c2ccc(N3CCCCCC3)c([N+](=O)[O-])c2)c1C	-23%	11µM*	13%	-28%
COc1ccc(-n2nc3c(N4CCCC(C(=O)NCCc5ccc(C)cc5)C4)nnc(C)c3c2C)cc1 (stereo not drawn)	-20%	7%	/	/
COCCCNC(=O)CSc1nc2cc3c(cc2c(=O)n1CCCCCC(=O)NCCc1ccc(OC)c(OC)c1)OCO3	10%	12%	/	/
COc1ccc(Br)cc1[C@H]1[C@@H]2C=CCC[C@@]2(C)C(=O)N1Cc1ccccc1	-15%	4.5µM*	5%	-19%
O=C(N1CCCCC1)N1CCN(C(c2ccccc2)c2ccccc2)CC1	0%	5µM*	1%	-18%
CCOc1ccc(NC(=O)COc2ccc3c(c2)OCO3)cc1	7%	-6%	20%	3%
CCOc1ccc(NC(=O)CSc2nnc(-c3ccc(C)cc3)c(-c3ccc(C)cc3)n2)cc1	-1%	17%	/	/
O=C1C=C(c2ccc(OC(F)(F)F)cc2)C[C@@H](c2ccc(Cl)cc2)C1	?	10µM*	6%	-28%
Clc1ccc(OCCCN2CCCCC2)c(Br)c1	-13%	?	-4%	10µM*
SMILES	HEK293 tox	GLP-1R inv ag	GLP-1R agonist	BRCA1 expr up
CC(=O)C1=C(c2ccc(Br)cc2)C(=O)c2ccccc2C1=O	3.5µM*	?	-32%	-95%
c1ccc(Nc2nc(N3CCNCC3)nc(N3CCOCC3)n2)cc1	80%	2.5µM*	3%	-49%
CCCn1c(C2CCCN2c2nc(-c3cccc(Br)c3)cs2)nc2ccccc21 (stereo not drawn)	4.5µM*	?	6%	-2%
Cc1ccc(C(=O)Nc2ncc([N+](=O)[O-])s2)cc1	-24%	1.1µM*	-7%	?
C/C(CCc1oc2ccc(Br)cc2c1-c1ccc(C)o1)=N/O	8%	10µM*	2%	-43%
Cc1ccc(C2CC2/C(=N/O)c2ccc(F)cc2)cc1 (stereo not drawn)	-2%	10µM*	20%	-23%
COc1ccccc1Nc1nc(-c2ccccc2Cl)c2cc(Br)ccc2n1	6%	13%	/	/
Cc1cc2oc(=O)cc(CN(C)Cc3cccc(F)c3)c2cc1C	9%	-52%	8%	11µM*
CC1(C)c2ccccc2N2CC(=O)N[C@@]21/C=C/C=C/c1ccccc1	-9%	3.5µM*	-2%	-36%
CN1CCN(C(=O)CCCN2C(=O)/C(=C/c3ccc(Cl)cc3)SC2=S)CC1	?	10µM*	-2%	-58%
COc1ccc(N=Nc2cc(C)ccc2O)cc1	-26%	12%	2%	?
CCOc1ccc(NC(=S)N2CCCN(Cc3cccc(Cl)c3)C2)cc1	7%	?	16%	-50%
COc1ccc(OC)c(S(=O)(=O)N/N=C\c2ccc3c(c2)OCO3)c1	-14%	17%	13%	13µM*
CN1CCC(N(C)C(=O)c2ccc(Cl)c(S(=O)(=O)N(C)c3ccc(Cl)cc3)c2)CC1	-14%	11µM*	-1%	-26%
COc1cc2cc(CNc3ccccc3)c(=O)n(CC(=O)Nc3ccccc3)c2cc1OC	63%	-17%	/	/
CCOC(=O)N/N=C/c1c(F)cccc1F	0%	1%	0%	82%
CCNc1nc(CN2CCOCC2)nc2sc3c(c12)CCC3	22%	-7%	6%	-15%
CCCCCCSc1ccc([C@H]2N[C@@](Cc3ccccc3)(C(=O)OC)[C@H]3C(=O)N(C)C(=O)[C@@H]23)cc1	-6%	11µM*	12%	-59%
CC(=O)c1sc(NC(=O)c2ccccc2C)nc1C	-3%	6%	9%	13µM*
COc1ccc(C(=O)Nc2ccc(-c3nc4ncccc4o3)cc2C)cc1Br	5%	-19%	1%	16%
COc1ccc2c(c1)CCc1c(C(=O)NCc3ccco3)noc1-2	-7%	0%	1%	6.3µM*
C=CCn1c(SCC#N)nc2cc(Cl)ccc2c1=O	/	/	/	-8%
CCOC(=O)C1=CCN(S(=O)(=O)c2ccccc2)C1c1ccccc1 (stereo not drawn)	-7%	-7%	0%	19%
COc1ccc(OC)c(NC(=O)c2nc(S(=O)(=O)Cc3ccccc3F)ncc2Cl)c1	/	/	/	-35%
CSc1nc2sc3c(c2c(=O)n1-c1ccccc1C)CCCC3	0%	4.5µM*	/	/
CN(C)C(CNC(=O)c1ccc(Br)cc1)c1ccco1 (stereo not drawn)	1%	-28%	11%	-8%
CCOC(=O)c1noc2ncnc(Nc3cc(Cl)c(OC)cc3OC)c12	4%	11%	/	13%
O=C1CC2C(CC(OC(=O)c3ccc(-c4ccccc4)cc3)C2CO)O1 (stereo not drawn)	-21%	-24%	22%	?

Compound activity (PubChem)
